# Bcl-W Bim block = inhibitors of Bim binding to Bcl-W, primary screen, biochemical, multiplexed, bead-based flow cytometry; Bcl-2-like protein 2 (Homo sapiens), Q92843; Bim peptide-Bcl-W binding; inhibition, % at 10 µM; hit rate 0.02% among 190,000;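 note: higher means less fluorescent Bim peptide bound to Bcl-W beads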
# Target sequence (Q92843 whole entry, looked up): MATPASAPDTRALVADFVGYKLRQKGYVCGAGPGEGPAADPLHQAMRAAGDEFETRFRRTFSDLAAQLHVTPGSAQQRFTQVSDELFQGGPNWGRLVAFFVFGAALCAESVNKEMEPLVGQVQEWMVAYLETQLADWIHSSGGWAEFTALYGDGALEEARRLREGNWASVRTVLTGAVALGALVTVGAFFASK
# Bim-Bcl-XL = inhibitors of Bim-Bcl-XL binding, primary screen, biochemical, multiplexed, bead flow cytometry, human Bcl-XL; Bcl-2-like protein 1 (Homo sapiens), Q07817; Bim peptide-Bcl-XL binding, fluorescence; inhibition, % at 10 µM; hit rate 0.04% among 190,000; AID 1007, 2008
# Bim-Bcl-2 = inhibitors of Bim-Bcl-2 binding, primary screen, biochemical, multiplexed, human Bcl-2 family; Bead-based flow cytometry, Bim peptide-Bcl-2 binding; inhibition, % at 10 µM; hit rate 0.06% among 190,000; in the data active = inhibition above about 40%
# Bcl-B Bim block = inhibitors of Bim-Bcl-B binding, primary screen, biochemical, multiplexed, human Bcl-2 family. Bcl-2-like protein 10 (Homo sapiens), Q9HD36. inhibition, % at 10 µM. bead-based flow cytometry, Bim peptide-Bcl-B binding. AID 951, 2007. hit rate 0.073% among 190,000
# Bfl-1 Bim block = inhibitors of Bim binding to Bfl-1, primary screen, biochemical, multiplexed, bead-based flow cytometry; Bcl-2-related protein A1 (Homo sapiens), Q16548; Bim-Bfl-1 binding inhibition; inhibition, % at 10 µM; hit rate 0.12% among 190,000; AID 1008, 2008
# Target sequence (Q16548 whole entry, looked up): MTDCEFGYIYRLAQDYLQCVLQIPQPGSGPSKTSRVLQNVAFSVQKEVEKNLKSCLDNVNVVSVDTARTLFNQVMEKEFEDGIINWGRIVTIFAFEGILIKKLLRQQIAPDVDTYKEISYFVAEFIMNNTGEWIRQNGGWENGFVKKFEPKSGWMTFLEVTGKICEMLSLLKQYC
# Hits are given with their value; i = inactive; nt = no result given. Shown are actives, neighbours in structure and some others; about 0.2% of the full set was active somewhere. Cut-off read from the data, not from the text of the source, unless noted: active = inhibition above about 40%.
SMILES,Bcl-W Bim block,Bim-Bcl-XL,Bim-Bcl-2,Bcl-B Bim block,Bfl-1 Bim block
COc1ccc(C(=O)NCc2nnc(SCC(=O)N3CCc4ccccc43)n2CCc2ccccc2)cc1,i,i,i,i,i
COc1cccc(C(=O)/C=C/Nc2ccc(S(=O)(=O)Nc3onc(C)c3C)cc2)c1,i,i,82,78,53
C#CCn1c(=O)cc(C)c2ccccc21,i,i,i,i,i
c1coc(C2Nc3cccc4cccc(c34)N2)c1,i,i,i,i,42
O=C(NCc1cccc(F)c1)c1ccc(N2C(=O)Cn3c(cc4sccc43)C2=O)cc1,i,i,i,i,i
FC(F)(F)c1ccc(C2Nc3cccc4cccc(c34)N2)cc1,i,i,i,i,i
O=C1c2ccccc2C(=O)c2cc(S(=O)(=O)Nc3ccccc3)ccc21,i,i,i,41,i
Cc1ccc(C)c(NC(=O)COC(=O)CCCN=C2NS(=O)(=O)c3ccccc32)c1,i,i,i,i,i
COC(=O)/C(=C/c1ccc(F)cc1)NC(C)=O,i,i,i,48,i
CC1CC(CCC(=O)NC(=S)Nc2ccc(Cl)cn2)C(=O)O1 (configuration not stated),i,i,i,i,i
C=CCn1c(C)c(C(C)=O)c(N2CCOCC2)nc1=S,i,i,i,i,48
Cc1ccc(C)c(-n2c(SCC(=O)Nc3nonc3C)nnc2-c2ccoc2C)c1,i,i,i,i,i
CCOC(=O)C1(C/C(C)=N/NC(N)=O)CC(C)(C)OC1=O (configuration not stated),i,i,i,i,i
Nc1nc2c(s1)CCc1c-2cnn1-c1ccccc1,i,i,i,i,41
Cc1cc2n(c1)CCn1c(C)ccc1-2,i,i,i,40,i
COC(Cc1n[nH]c(=S)n1-c1ccc(Cl)cc1)OC,i,i,i,i,i
CC(C)CCN1CCN(Cc2cccc3cccnc23)CC1CCO (configuration not stated),i,i,i,i,i
Cc1nc2scc(-c3ccccc3)c2c(=O)n1N=C1C=CC(=O)C=C1,i,i,i,i,40
CCCN1C(=O)/C(=C\C=C2/Sc3ccccc3N2CC)SC1=S,i,i,i,i,i
Cc1ccc(/C=C/C(=O)c2ccccc(=O)c2O)c(C)c1,i,i,i,i,i
CN1CCc2cccc3c2[C@@H]1Cc1ccc(O)c(O)c1-3,51,i,40,i,40
CCOc1cc2c(C#N)c(N3CCNCC3)nc(N)c2c(N)n1,i,i,i,53,i
COC(=O)c1[nH]c2ccccc2c1NC(=O)c1ccccc1[N+](=O)[O-],i,i,i,44,i
COc1ccc2c(c1O)-c1ccccc1CCN(C)C2,i,i,i,i,i
COc1cc(OC)cc(C2=NCCN2)c1,i,i,i,i,i
SMILES,Bcl-W Bim block,Bim-Bcl-XL,Bim-Bcl-2,Bcl-B Bim block,Bfl-1 Bim block
Cc1cnnn1-c1ccc(C(=O)CCl)cc1,60,i,i,i,60
Cc1ccc(-n2[nH]c(C)c(/C=N/Nc3ccc([N+](=O)[O-])cc3[N+](=O)[O-])c2=O)cc1C,i,43,i,42,42
CCN1C(=O)/C(=C/C=C2\C=CN(CC)c3ccccc32)SC1=S,i,i,i,i,50
COc1cc([N+](=O)[O-])ccc1NC(=O)C[n+]1ccccc1,i,i,i,i,i
C/C(=N\NC(=O)COc1ccc(C(C)(C)C)cc1)c1ccc2c(c1)OCCO2,48,i,85,88,i
CC1CCN(c2c([N+](=O)[O-])c(=O)oc3ccccc23)CC1,i,i,i,i,i
O=C1/C(=C/c2cccnc2)SC(=S)N1CC1CCCO1 (configuration not stated),i,i,i,i,i
COc1ccc2cc(CN(CCc3ccccc3)Cc3nnnn3CC3CCCO3)c(=O)[nH]c2c1 (configuration not stated),i,42,i,i,44
COC(=O)c1c(NC(=O)COc2ncnc3ccccc23)sc(C)c1C,i,i,i,55,i
O=C(COC(=O)CCCN=C1NS(=O)(=O)c2ccccc21)NC(=O)NC1CCCC1,72,105,97,105,i
O=C1/C(=C\c2ccc(-c3ccccc3Cl)o2)SC(=S)N1CC1CCCO1 (configuration not stated),i,i,45,i,i
Cc1c(C(=O)Nc2ccccc2-c2ccccc2)cccc1[N+](=O)[O-],i,i,i,i,i
CCN(CC)S(=O)(=O)c1cccc(C(=O)N/N=C/c2ccc(O)c(O)c2O)c1,i,54,i,43,i
O=C(O)c1c(-n2cccc2)sc2c1CCCC2,i,i,i,i,i
Cc1ccc(/C=N/NC(=O)CSc2nnc(-c3ccccc3)n2-c2ccc(Cl)cc2)o1,i,i,i,i,i
CCn1c(C)nc2cc(C(=O)N/N=C/c3cccc(OC)c3O)ccc21,i,i,i,i,i
C#CCn1cc(C=C2C(=O)c3ccccc3C2=O)c2ccccc21,i,i,58,71,i
Cc1ccc(-c2cc(-c3ccc(Cl)cc3)c(C#N)c(N)n2)o1,i,i,i,i,i
CCCN=C1N/C(=C\c2ccco2)C(=O)N1c1ccccc1,i,i,i,i,i
O=C(NCCCNC(=O)c1cncc(O)c1)c1cncc(O)c1,i,i,i,i,i
COCCNC(=O)Cn1cc(C(=O)c2ccco2)c2ccccc21,i,i,i,i,i
COc1ccc(C)cc1NC(=O)C(=O)N/N=C(\C)CC(=O)Nc1cccnc1,i,i,i,i,i
CC(C)(C=O)C1=CC(=O)c2ccccc2C1=O,i,i,i,i,49
COc1ccc(CN(C)CC(=O)NC(C)c2ccccc2)c(OC)c1 (configuration not stated),i,i,62,60,56
CCOc1ccc(CSC(CC(=O)O)C(=O)O)cc1 (configuration not stated),i,i,i,i,i
SMILES,Bcl-W Bim block,Bim-Bcl-XL,Bim-Bcl-2,Bcl-B Bim block,Bfl-1 Bim block
CCN1/C(=C/c2ccc3cc(C)cc(C)c3[n+]2CC)Sc2cc(C)ccc21,i,i,i,i,45
N=C1C(c2nc3ccccc3s2)=C(O)CN1Cc1ccccc1,i,i,85,83,68
O=C(O)/C=C/C(=O)NNC(=O)c1ccc(Br)cc1,i,41,i,i,i
O=C(/C=C/c1ccccc1Cl)c1ccccc(=O)c1O,i,i,42,i,54
CN(CC(=O)NCc1ccccn1)S(=O)(=O)c1ccc2ccccc2c1,i,i,i,i,i
O=C(Nc1nnc(SCc2ccccn2)s1)C1CC(=O)N(c2ccccc2)C1 (configuration not stated),i,40,i,i,i
